Bioassay records: PubChem BioAssay, National Center for Advancing Translational Sciences (NCATS)
GRP78 ERSR act: qHTS for Inducers of the Endoplasmic Reticulum Stress Response (ERSR) in Human Glioma: qHTS | U87-MG GRP78 promoter luciferase reporter, 16 h | Potency, µM, most hits filed as activators | AID 602332, 2012 | 420,000 tested, 0.02% active; also: series mostly up to about 76 µM; nearly all actives have a fitted effect of over 35% in size
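ERSR induction read as luciferase luminescence (Bright-Glo, 10 min at room temperature) in stably transfected human U87-MG glioma cells exposed to compounds for 16 h, using GRP78 as sensor.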
Integrin act MD: qHTS for Activators of Integrin-Mediated Alleviation for Muscular Dystrophy; alpha7betagal myoblasts, beta-gal FDG fluorescence, 48 h; Potency, µM (doses to about 38.3 µM), most hits filed as activators; 350,000 tested, 0.064% active; AID 624291, 2012; also: nearly all actives have a fitted effect of over 60% in size
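Alpha7betagal+/- myoblasts (passage 13) were plated 16-24 hr, then exposed to compounds (1:260 dilution of DMSO stock) for 48 hours at 37C. After MPER lysis, β-galactosidase reporter activity was read as FDG fluorescence (ex 480/em 540) after 30 minutes.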
CBFb-RUNX1 inh: qHTS Assay for Compounds Blocking the Interaction Between CBF-beta and RUNX1 for the Treatment of Acute Myeloid Leukemia; AlphaScreen CBFb-His/RUNX1-biotin binding, biochemical; Potency, µM (top dose mostly 59.8 µM), hits mostly inhibitors; 230,000 tested, under 10 active
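Bead-based AlphaScreen assay; binding partners His-tagged CBF-beta and biotinylated RUNX1 at 30 nM each. Compound exposure 15 min after a 20-min protein preincubation; bead step 90 min; all steps at room temperature.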
Anesthetic bind: qHTS Assay for Identification of Novel General Anesthetics; Ferritin light chain (Equus caballus), P02791; apoferritin/1-aminoanthracene competitive binding, fluorescence; Potency, µM (titrated, usually from 77.5 µM), hits mostly inhibitors; 350,000 tested, 0.074% active; also: nearly all actives have a fitted effect of over 20% in size
Target sequence (P02791 2-175 limits assumed): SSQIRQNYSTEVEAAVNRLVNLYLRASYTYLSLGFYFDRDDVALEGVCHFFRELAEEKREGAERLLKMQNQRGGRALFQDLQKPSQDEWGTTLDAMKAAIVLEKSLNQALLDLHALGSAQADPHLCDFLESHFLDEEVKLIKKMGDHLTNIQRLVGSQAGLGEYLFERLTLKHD
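Horse-spleen apoferritin (10 uM) in 50% saturated 1-aminoanthracene in PBS was incubated 10 min at room temperature with compound. Fluorescence (ex 380, em 535 nm) was normalized to free and bound 1-AMA, with concentration-response fitted by a four-parameter Hill equation.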
ClpP mod: qHTS Assay for Activators of ClpP. 340,000 tested, 1.9% active. AID 651965, 2013. Potency, µM (top dose mostly 57.5 µM). purified B. subtilis ClpP, FRET peptide cleavage, 20 min. ATP-dependent Clp protease proteolytic subunit (Bacillus subtilis (strain 168)), P80244; active = well fitted falling curve with a large enough effect; inconclusive = small, poorly fitted or top-dose-only effect; inactive = no such curve, though single readings can be large or run the other way; also: the source files actives as falling curves though it sought activators and does not explain the sign; nearly all actives have a fitted effect of over 65% in size
Target sequence (P80244 whole entry, looked up): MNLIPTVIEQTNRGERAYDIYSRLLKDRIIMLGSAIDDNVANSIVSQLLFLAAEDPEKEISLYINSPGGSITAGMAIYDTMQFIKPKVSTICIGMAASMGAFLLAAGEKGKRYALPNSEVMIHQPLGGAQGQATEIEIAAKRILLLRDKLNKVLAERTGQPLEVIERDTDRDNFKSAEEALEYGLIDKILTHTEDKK
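Purified B. subtilis ClpP, 10 microg/mL final in Tris/HCl pH8 with KCl, BSA, glycerol and Tween-20, cleaved an Abz/nitrotyrosine-quenched decapeptide. Fluorescence (ex 320, em 430) was read at 0 and 20 min at room temperature. Delta was normalized to 5.8 microM ADEP and DMSO/no-enzyme controls.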
N370S GC: qHTS Assay for Inhibitors and Activators of N370S glucocerebrosidase as a Potential Chaperone Treatment of Gaucher Disease; Lysosomal acid glucosylceramidase (Homo sapiens), P04062; N370S GC spleen homogenate, 4MU-glucoside fluorescence; Potency, µM (highest dose often 59.4 µM), actives largely listed as inhibitors; 330,000 tested, 0.092% active; AID 2101, 2009
Numbers stand for hits; [ ] = remark or other dose. Shown is part of a subset that was picked to be rich in hits. Unless noted, calls follow the shape of the dose curve; as a rule, active = well fitted curve in the direction sought with a large enough effect; inconclusive = small, poorly fitted or top-dose-only effect, or another doubt; inactive = no such curve, though single readings can be large; an effect the other way counts as inactive or inconclusive.

Results for Cc1cc2nnc(SC(C)C)n2c2ccccc12 ?
GRP78 ERSR act: inactive; Integrin act MD: inactive; CBFb-RUNX1 inh: inactive; Anesthetic bind: inactive; ClpP mod: 28.2µM; N370S GC: inconclusive

Results for O=C(NC12CC3CC(CC(C3)C1)C2)c1ccc(-c2ccc(Br)cc2)o1 ?
GRP78 ERSR act: inactive; Integrin act MD: inactive; CBFb-RUNX1 inh: inactive; Anesthetic bind: inactive; ClpP mod: 31.6µM; N370S GC: inconclusive

What do the screens show for `CCCN1CCC(=O)N(CCC#N)CC1`?
GRP78 ERSR act: inactive; ClpP mod: inactive

What do the screens show for `Cc1cc2nc(-c3ccc(SCC(=O)N4CCOCC4)nc3)[nH]c2cc1C`?
GRP78 ERSR act: inactive; Integrin act MD: inactive[7.66 µM]; CBFb-RUNX1 inh: inactive; Anesthetic bind: inactive; ClpP mod: 3.2µM; N370S GC: inactive

How did Cc1ccc(CN2CCCN(Cc3c(F)cccc3Cl)S2(=O)=O)cc1 do in these assays?
GRP78 ERSR act: inactive; Integrin act MD: inactive; Anesthetic bind: inactive; N370S GC: inactive

What do the screens show for `CC(=O)Nc1ccc(/C=C/c2ccnc3ccccc23)cc1[N+](=O)[O-]`?
GRP78 ERSR act: inactive; ClpP mod: inactive

What do the screens show for `CC(C)Nc1nc(NCCOc2ccccc2Cl)c2sc(-c3ccccc3)cc2n1`?
GRP78 ERSR act: inactive; ClpP mod: 25.1µM

Results for Cc1cc(Cl)ccc1-n1c(CCC(=O)O)ccc1-c1cccs1 ?
GRP78 ERSR act: inactive; Anesthetic bind: inactive; ClpP mod: inactive

Results for O=C(O)CCC(=O)N1CCN(c2ccccn2)CC1 ?
GRP78 ERSR act: inactive; Integrin act MD: inactive; CBFb-RUNX1 inh: inactive; Anesthetic bind: inactive; ClpP mod: 25.1µM; N370S GC: inactive

Results for O=C(NC1CCCCCC1)c1cc2ccccc2oc1=O ?
GRP78 ERSR act: inactive; Integrin act MD: inactive; Anesthetic bind: inactive; N370S GC: inconclusive

How did Cc1ccc(C(=O)Nc2cccc(-c3nc(CNC(=O)C4CCCCC4)c(C)o3)c2)s1 do in these assays?
GRP78 ERSR act: inactive

How did CN(C#N)c1nccc(-c2cccs2)n1 do in these assays?
GRP78 ERSR act: inactive; Integrin act MD: 11µM; CBFb-RUNX1 inh: inactive; Anesthetic bind: inactive; ClpP mod: inactive; N370S GC: inactive

Results for COCCN1CCN(C(=O)c2cnn(-c3ncc4c(n3)-c3ccc(OC)cc3CC4)c2C2CC2)CC1 ?
GRP78 ERSR act: inactive

How did O=C(Cn1c(=O)c2cccn2c2ccc(F)cc21)N1CCN(c2ccccc2)CC1 do in these assays?
GRP78 ERSR act: inactive; Anesthetic bind: inactive; ClpP mod: inactive

How did c1ccc2c3c([nH]c2c1)-c1[nH]ncc1CC3 do in these assays?
GRP78 ERSR act: inactive; Integrin act MD: inactive; CBFb-RUNX1 inh: inactive; Anesthetic bind: inconclusive; ClpP mod: 12.6µM; N370S GC: inactive

How did CCOC(=O)N1CCN(/[N+]([O-])=N/Oc2ccc(C(F)(F)F)cc2[N+](=O)[O-])CC1 do in these assays?
GRP78 ERSR act: inactive

Results for COc1ccc2oc(C(=O)Nc3nnc(C)s3)c(C)c2c1 ?
GRP78 ERSR act: inactive; Integrin act MD: inactive; ClpP mod: 28.2µM

How did CCNc1nnc(-c2ccc(C)cc2)o1 do in these assays?
GRP78 ERSR act: inactive; Integrin act MD: inactive; CBFb-RUNX1 inh: inactive; Anesthetic bind: inactive; ClpP mod: 20µM; N370S GC: inactive

How did Cc1ccc(NCc2ccc([N+](=O)[O-])s2)cc1 do in these assays?
GRP78 ERSR act: inactive; Integrin act MD: inactive; Anesthetic bind: 16µM; ClpP mod: inactive; N370S GC: inactive

Results for COc1ccc2[nH]c(=O)c(CN(C)C(=O)COc3ccccc3)cc2c1 ?
GRP78 ERSR act: inactive; Integrin act MD: inactive; CBFb-RUNX1 inh: inactive; Anesthetic bind: inactive; ClpP mod: 31.6µM; N370S GC: inactive

How did COc1ccc(S(=O)(=O)N2CCCCCC2)cc1C(=O)NCc1ccccc1Cl do in these assays?
GRP78 ERSR act: inactive; Integrin act MD: inconclusive; ClpP mod: 25.1µM; N370S GC: inactive

Results for CCc1ccc(-n2nc(CO)c(C(=O)NC)n2)cc1 ?
GRP78 ERSR act: inactive; Anesthetic bind: inactive; ClpP mod: 14.1µM

What do the screens show for `COc1ccc2[nH]c(=O)c(CN(CCc3ccccc3)Cc3nnnn3CC3CCCO3)cc2c1` (stereo not drawn)?
GRP78 ERSR act: inactive; Integrin act MD: inactive; CBFb-RUNX1 inh: inactive; Anesthetic bind: inactive; ClpP mod: 25.1µM; N370S GC: inactive

Results for O=C(NCC(O)c1ccccc1)c1cccc(S(=O)(=O)N2CCOCC2)c1 (stereo not drawn) ?
GRP78 ERSR act: inactive; Integrin act MD: inactive; CBFb-RUNX1 inh: inactive; Anesthetic bind: inactive; ClpP mod: 31.6µM; N370S GC: inactive

What do the screens show for `O=C(Cc1cscn1)N1CCOc2ccc(CN3CCN(c4ccccn4)CC3)cc2C1`?
GRP78 ERSR act: inactive

How did Cn1c(SCC(=O)NCc2ccco2)nnc1-c1cccc(NC(=O)c2ccccc2)c1 do in these assays?
GRP78 ERSR act: inactive; ClpP mod: inactive

What do the screens show for `Cn1nc(-c2ccccc2F)c2cc(C(=O)NCCc3ccc(Cl)cc3)sc21`?
GRP78 ERSR act: inactive; Anesthetic bind: inactive; ClpP mod: inactive

How did CC1CN(CCC(=O)NCc2ccc3ncccc3c2)Cc2cc(Cl)ccc2O1 (stereo not drawn) do in these assays?
GRP78 ERSR act: inactive

How did COc1ccc(S[C@@H]2C[C@@H](C(=O)Nc3ccc4nccnc4c3)N(C3Cc4ccccc4C3)C2)cc1 do in these assays?
GRP78 ERSR act: inactive

How did CCOc1ccc(-c2nnn(CC(=O)c3cc(OC)ccc3OC)n2)cc1 do in these assays?
GRP78 ERSR act: inactive; Integrin act MD: inactive; CBFb-RUNX1 inh: inactive; Anesthetic bind: inactive; ClpP mod: 32µM; N370S GC: inconclusive

What do the screens show for `Cc1cc(C)n2nc(C(=O)N3CCCC(N4CCN(c5ccccc5C)CC4)C3)cc2n1` (stereo not drawn)?
GRP78 ERSR act: inactive; Integrin act MD: inactive; Anesthetic bind: inactive; ClpP mod: 28µM; N370S GC: inactive
